# Screening results from PubChem.
# Rows were chosen to be rich in hits. Some 2.8% of all compounds tested hit in one or more screens of this group.
# POLI inh: qHTS for Inhibitors of Polymerase Iota; Pol iota fluorescent replication assay, 10 min; hit rate 1% among 390,000; Potency, µM (top dose mostly 115 µM), without a hit: at the top dose activity, negative = inhibition, most hits filed as inhibitors; also: potency is read from the fitted curve at half-maximal effect
#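 Pol iota at 10 nM preincubated 15 min with compounds at room temperature; reaction started with fluorescent substrate, 50 nM final. Fluorescence read kinetically at 0 and 10 min; buffer-only wells as negative control.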
# PI5P4Ka inh: qHTS for Inhibitors of phosphatidylinositol 5-phosphate 4-kinase (PI5P4K). PI5P4Kalpha enzyme, ADP-Glo luminescence, 60 min; hits give low values. max response, %. Phosphatidylinositol 5-phosphate 4-kinase type-2 alpha (Homo sapiens), P48426. hit rate 1.2% among 330,000. AID 652105, 2013; active = max response of -50% or lower; inconclusive = between -30% and -50%; inactive = -30% or higher; also: value at the top dose of about 77 µM; % is scaled to controls: 0 for no effect and ±100 for the full control effect
#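 ADP-Glo luminescence end-point after a 60 min room-temperature kinase reaction. PI5P4Kalpha and substrate in HEPES pH 7.4 buffer with EGTA, 0.1% CHAPS and 5% DMSO; ATP at 5 microM final.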
# POLH inh: qHTS for Inhibitors of Polymerase Eta; DNA polymerase eta (Homo sapiens), Q9Y253; recombinant Pol eta, fluorescent DNA replication assay; Potency, µM (titrated, usually from 114 µM), without a hit: at the highest dose activity change, negative = inhibition, most hits filed as inhibitors; hit rate 1.2% among 390,000; AID 588591, 2011; also: potency is read from the fitted curve at half-maximal effect; % is scaled to controls: 0 for no effect and ±100 for the full control effect
# Target sequence (Q9Y253 whole entry, looked up): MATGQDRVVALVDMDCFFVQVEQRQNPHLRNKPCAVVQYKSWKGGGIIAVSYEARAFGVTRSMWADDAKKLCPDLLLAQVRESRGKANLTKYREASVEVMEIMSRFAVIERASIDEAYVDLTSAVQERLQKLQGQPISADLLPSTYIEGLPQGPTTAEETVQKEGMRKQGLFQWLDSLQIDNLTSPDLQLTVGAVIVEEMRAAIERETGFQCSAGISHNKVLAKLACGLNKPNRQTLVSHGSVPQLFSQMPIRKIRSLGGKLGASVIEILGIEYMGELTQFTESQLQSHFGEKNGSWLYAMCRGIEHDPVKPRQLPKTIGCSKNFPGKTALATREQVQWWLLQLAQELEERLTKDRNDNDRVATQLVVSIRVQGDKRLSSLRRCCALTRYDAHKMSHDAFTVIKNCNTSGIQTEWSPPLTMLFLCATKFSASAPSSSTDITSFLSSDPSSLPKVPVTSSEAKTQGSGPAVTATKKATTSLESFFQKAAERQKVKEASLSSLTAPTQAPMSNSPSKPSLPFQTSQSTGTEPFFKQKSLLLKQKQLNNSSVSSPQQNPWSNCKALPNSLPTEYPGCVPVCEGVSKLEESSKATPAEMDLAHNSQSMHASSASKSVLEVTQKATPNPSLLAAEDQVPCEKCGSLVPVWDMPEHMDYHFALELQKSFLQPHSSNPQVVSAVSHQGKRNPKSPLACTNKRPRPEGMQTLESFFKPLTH
#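 Fluorescent replication assay: 50 nM final substrate added after a 15 min room-temperature compound preincubation with 10 nM enzyme. Signal taken at 0 min and again at 10 min.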
# POLB inh: qHTS Assay for Inhibitors of DNA Polymerase Beta. Potency, µM (series often up to 114 µM), for inactives: at the top dose activity change, negative = inhibition, actives largely listed as inhibitors. Pol beta primer extension/strand displacement, fluorescence kinetic. hit rate 1.3% among 340,000. AID 485314, 2010; also: potency is read from the fitted curve at half-maximal effect; % is scaled to controls: 0 for no effect and ±100 for the full control effect
#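 Human Pol beta at 10 nM; strand-displacement substrate 50 nM final. Compound exposure 15 min at room temperature before start, reaction 10 min at room temperature.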
# FEN1 inhibitor: qHTS Assay for the Inhibitors of Human Flap endonuclease 1 (FEN1); P39748; Recombinant FEN1 flap cleavage, fluorescence, 15 min; Potency, µM (titrated, usually from 114 µM), for the others: top-dose activity change, negative = inhibition, actives largely listed as inhibitors; hit rate 0.35% among 390,000; AID 588795, 2011; also: potency is read from the fitted curve at half-maximal effect; % is scaled to controls: 0 for no effect and ±100 for the full control effect; nearly all actives have a fitted effect of over 65% in size
#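 Enzyme 10 nM, 15 min RT preincubation with compound; start with substrate 50 nM final; reads at 0 and 15 min; qHTS titration, four-parameter Hill fit.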
# POLK inh: qHTS for Inhibitors of Polymerase Kappa; hit rate 0.53% among 400,000; Potency, µM (doses to about 107 µM), without a hit: at the top dose activity, negative = inhibition, most hits filed as inhibitors; purified Pol kappa, fluorescent DNA synthesis assay, 10 min; AID 588579, 2011; also: potency is read from the fitted curve at half-maximal effect; % is scaled to controls: 0 for no effect and ±100 for the full control effect
#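 Inhibition of 10 nM Pol kappa is measured by a fluorescent read-out at 0 and 10 min following addition of 50 nM substrate (final), with a 15-min room-temperature compound preincubation.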
# * = called active by the depositor; u = inconclusive; x = no result given; ! = a repeat was not active; [ ] = dose if it differs, or a comment. Unless noted, calls follow the shape of the dose curve; as a rule, active = well fitted curve in the direction sought with a large enough effect; inconclusive = small, poorly fitted or top-dose-only effect, or another doubt; inactive = no such curve, though single readings can be large; an effect the other way counts as inactive or inconclusive.
SMILES,POLI inh,PI5P4Ka inh,POLH inh,POLB inh,FEN1 inhibitor,POLK inh
O=C(NCc1cccc(Cl)c1)c1c2c(nc3ccccc13)C(=O)N(C1CCCCC1)C2,15%,x,-15%,-9%,11%,0%
Cc1sc2nc(COC(=O)CNC(=O)c3ccc(C(C)(C)C)cc3)[nH]c(=O)c2c1C,10%,-9,-23%,15%,u,-12%
CC(C)c1ccc(Nc2cc(C(=O)NCc3cccs3)c3ccccc3n2)cc1,13%,x,3%,9%,-11%,-9%
O=C(N/N=C/c1ccc(OC(=O)c2cccs2)cc1)c1ccc(F)cc1,9%,-1,u,18µM*,-17%,-17%
Cc1cccc(CCNC(=O)c2nn(C)c3c2CSc2ccccc2-3)c1,6%,x,-12%,3%,16%,-27%
N[C@@H](Cc1cc(I)c(Oc2ccc(O)c(I)c2)c(I)c1)C(=O)O,50µM*!,-82*!,32µM*!,20µM*!,u,u
COc1ccccc1CNC(=O)c1cc(S(=O)(=O)N2CCCC(C)C2)cn1C (centres undefined),473%,x,u,-23%,-13%,-2%[60.1 µM]
Cc1cc2c(c(=O)n1-c1ccccc1)C1O[C@](c3ccsc3)(Cc3cc(C#N)ccc31)O2,x,x,x,8.9µM*,x,x
O=c1c(C(c2ccc(Br)cc2)c2c(O)nc3n(c2=O)CCCS3)c(O)nc2n1CCCS2,u,-3,-5%,u,-15%,u
Cc1cc(NC(=O)CSCC(=O)OCC(=O)c2cccc(Br)c2)no1,u,-62*,-30%,x,-3%,-29%
CCCOC(=O)c1cc(-c2ccc(/C=C3/C(=O)N(C)C(=O)C(C#N)=C3C)o2)ccc1Cl,u,-58*,25µM*,x,0%,-17%
Cc1noc(C)c1C(=O)Nc1nccs1,58%,-3,-3%,83%,2%,-14%
Cc1cccc(C(=O)Nc2ccc(C(=O)N/N=C/c3ccc4c(c3)OCO4)cc2)c1,1%,-14,-9%,35µM*,1%,-2%
O=c1cc(CSc2nnnn2-c2ccccc2)nc2nc[nH]n12,-10%,-9,4%,0%,9%,-14%
O=c1c2cc3c(=O)n(-c4ccccc4O)c(=O)c3cc2c(=O)n1-c1ccccc1O,-18%,3,-16%,u,-3%,-14%
CN(C)c1ccc(-c2nc(NC3CCNCC3)c3ccccc3n2)cc1,x,x,x,x,x,32µM*
COc1ccc(N2C(=O)C(CC(N)=O)N(NC(=O)CCc3ccccc3)C2=O)cc1 (centres undefined),15%,3,-10%,22µM*,0%,6%
C[C@H](O)[C@@H]1C(=O)N2CCc3c([nH]c4ccccc34)[C@@H]2C[C@@H]1N(C)S(=O)(=O)c1ccccc1,x,-2,-7%,x,x,x
CC1CCN(C(=O)Nc2ccc3nc(-c4ccco4)c(-c4ccco4)nc3c2)CC1,14µM*,x,x,x,16µM*,8.9µM*
CC1CCN(C2=C(NS(=O)(=O)c3ccc(Br)cc3)C(=O)c3ccccc3C2=O)CC1,7.1µM*,-3,-12%,35%,u,-17%
COc1ccccc1CCNC(=O)CSc1ccc(-c2ccco2)nn1,u,u,-16%,16µM*,-2%,-23%
CCOC(=O)c1sc(NC(=O)CSc2n[nH]c(-c3ccccc3)n2)c(C#N)c1C,-11%,-55*,u,-14%,-11%,-18%
O=C1CC(C(=O)Nc2ccc(O)c(C(=O)O)c2)C(c2ccccc2)O1 (centres undefined),u,x,50µM*,-10%,4%,-14%
CCCn1nnc(NC(=S)NC(=O)/C=C/c2ccco2)n1,u,-63*,u,u,u,50µM*
CN(C)c1ncc2nc(-c3ccc(Cl)cc3)c(=O)n(C[C@H]3CCCO3)c2n1,x,x,x,x,x,8%[60.1 µM]
SMILES,POLI inh,PI5P4Ka inh,POLH inh,POLB inh,FEN1 inhibitor,POLK inh
CC1(C)C(=O)Nc2ccccc2N1C(=O)COC(=O)Cc1ccccc1F,29%,-20,-5%,x,-2%,-14%
O=C(/C=C/c1ccco1)c1ccccc1O,50%,-4,-12%,2%,9%,3%
Cc1ccc(NC(=O)Cn2c(=O)oc3ccccc32)cc1,141%,-3,-14%,25%,-2%,-16%
Cc1ccc(-n2nc3cc(C)c(NC(=S)NC(=O)/C=C/c4ccco4)cc3n2)cc1,6%,-20,u,50µM*,5%,-8%
CC(=O)NCCNc1ncnc2ccc(-c3ccccc3C#N)cc12,x,x,x,x,x,2%[60.1 µM]
O=[N+]([O-])c1ccc(Cl)c(S(=O)(=O)Nc2ccc(-c3ccc(N4CCCC4)nn3)cc2)c1,u,-29,45µM*,x,-1%,-9%
Cc1sc2nc(SCC(=O)Nc3c(C)n(C)n(-c4ccccc4)c3=O)n(C)c(=O)c2c1C,u,x,u,20µM*,-8%,-27%
CCN1/C(=C/C=C/C=C/C=C/c2sc3ccccc3[n+]2CC)Sc2ccccc21,u,u,-16%,-10%,-17%,-2%[60.1 µM]
COc1ccccc1CN(Cc1cc2cc3c(cc2[nH]c1=O)OCCO3)Cc1nnnn1Cc1ccco1,u,x,32µM*,14µM*,u,u
N#C/C(=C/c1ccc(-c2cccc([N+](=O)[O-])c2)o1)C(=O)Nc1nc(-c2cccs2)cs1,u,-62*,-1%,x,7%,-36%
N#CC1=C(N)Oc2n[nH]c(-c3cccs3)c2C1C1C=CCCC1 (centres undefined),3%,-52*,3%,-8%,-9%,-14%
O=C(CCCCCNc1nc(=S)[nH]c2ccccc12)NCCC1=CCCCC1,190%,1,-18%,10%,9%,-5%
CC(=O)NCCNc1ncnc2ccc(-c3ccc(C(=O)N(C)C)cc3)cc12,x,x,x,x,x,-9%[60.1 µM]
Cc1nc2ccccc2n1CCc1nc2c3ccccc3nc(SCC(=O)Nc3ccc(C(C)C)cc3)n2n1,u,x,-23%,0%,-9%,-4%[60.1 µM]
CCOC(=O)CNC(=S)N1CCn2c(nc3ccccc32)C1,3%,-4,-14%,-5%,7%,-3%
O=C1NC(c2ccccc2Cl)=N/C1=C/c1ccco1,28µM*,u,-17%,u,-4%,u
